Source: PubChem BioAssay (NCI)
Where “and” joins values, the source holds several entries; their conditions need not be identical. Equal entries are not always repeated. This is part of a sample that, as a whole, favours compounds with a hit. Of some 83,000 tested, about 20% had one in any assay.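 48-hour exposure, single concentration, 96-well plates; percent growth endpoint where 0 means no net growth. Active: below 10.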 Calls of active or inactive are those of the source.

What was measured:
Experiment in all cases: NCI-60 one-dose screen, 48 h (100 = growth as untreated, 0 = no growth, -100 = all killed)
[1] = system: HCT-15 colon; details: 10 µM
[2] = system: HT29 colon; details: 10 µM
[3] = system: SNB-75 CNS; details: 10 µM
[4] = system: SNB-19 CNS; details: 10 µM
[5] = system: U251 CNS; details: 10 µM
[6] = system: PC-3 prostate; details: 10 µM
[7] = system: SK-MEL-5 melanoma; details: 10 µM
[8] = system: LOX IMVI melanoma; details: 10 µM
[9] = system: SK-MEL-28 melanoma; details: 10 µM
[10] = system: UACC-62 melanoma; details: 10 µM unless noted

SMILES	growth [1]	growth [2]	growth [3]	growth [4]	growth [5]	growth [6]	growth [7]	growth [8]	growth [9]	growth [10]
C[CH2][Hg][S]c1ccccc1C(=O)O	-84.7% (active)	-59% (active)	-43.7% (active)	50.6% (inactive)	-6.81% (active)	55.8% (inactive)	-68.3% (active)	-54.9% (active)	-87.5% (active)	–
COc1ccccc1[As]=[As]c1ccccc1OC (stereo not drawn)	-87.2% (active)	-76.9% (active)	-91.8% (active)	-84.5% (active)	-83.3% (active)	-78.9% (active)	-99.3% (active)	-97.3% (active)	-83% (active)	–
CCOP(=O)(OCC)/C(C#N)=C/c1ccc(Br)cc1	96.3% (inactive)	98.2% (inactive)	86.6% (inactive)	96.8% (inactive)	99.3% (inactive)	95.9% (inactive)	108% (inactive)	95.5% (inactive)	115% (inactive)	88.6% (inactive)
C#CC1(O)CCC(C(C)(C)C)CC1 (stereo not drawn)	91.6% (inactive)	104% (inactive)	113% (inactive)	103% (inactive)	106% (inactive)	97.1% (inactive)	105% (inactive)	110% (inactive)	120% (inactive)	104% (inactive)
COc1ccc(/C=C\[N+](=O)[O-])cc1OC	53.9% (inactive) and 17.4% (inactive)	41.3% (inactive) and 24.7% (inactive)	65.2% (inactive)	82.5% (inactive) and 63.1% (inactive)	56.2% (inactive) and 48.6% (inactive)	68.9% (inactive) and 77.1% (inactive)	72.6% (inactive) and 56.4% (inactive)	2.99% (active) and -69.2% (active)	50.4% (inactive)	–
COc1cc2c(c(OC)c1OC)-c1ccc(O)c(=O)cc1[C@@H](NC(C)=O)CC2	38.3% (inactive)	29.9% (inactive)	67.5% (inactive)	38% (inactive)	24.6% (inactive)	25.2% (inactive)	55.8% (inactive)	44.1% (inactive)	68.3% (inactive)	–
Cc1ccc(C(=O)C2C(c3ccccc3)N2C2CCCCC2)cc1 (stereo not drawn)	99.3% (inactive) and 89.8% (inactive)	111% (inactive) and 84.9% (inactive)	97.5% (inactive) and 88.8% (inactive)	105% (inactive) and 94% (inactive)	106% (inactive) and 93.1% (inactive)	98% (inactive) and 83% (inactive)	88.1% (inactive) and 99% (inactive)	99.9% (inactive) and 98.1% (inactive)	105% (inactive) and 102% (inactive)	–
COC12c3c(C)cc(O)c4c(=O)occ(c34)C(=O)C1C13COC(=O)c4c(O)cc(C)c(c41)C(=O)C2C3OC(C)=O (stereo not drawn)	100% (inactive)	105% (inactive)	89.6% (inactive)	97.6% (inactive)	102% (inactive)	80.2% (inactive)	111% (inactive)	104% (inactive)	91.6% (inactive)	–
Cc1ccc(NC(=O)CBr)cc1	96.6% (inactive)	115% (inactive)	97.1% (inactive)	96.8% (inactive)	–	96.4% (inactive)	96.4% (inactive)	49.8% (inactive)	102% (inactive)	–
O=C1C=Cc2ccccc2C1=O	46.9% (inactive)	112% (inactive)	–	72.7% (inactive)	74.2% (inactive)	72.9% (inactive)	31.3% (inactive)	90% (inactive)	53.2% (inactive)	100% (inactive)
CC(C)c1cc([N+](=O)[O-])cc([N+](=O)[O-])c1O	108% (inactive)	103% (inactive)	–	107% (inactive)	103% (inactive)	81.4% (inactive)	98.4% (inactive)	93.7% (inactive)	102% (inactive)	98.1% (inactive)
COc1ccc(/C=C(\C)[N+](=O)[O-])cc1OC	0.0541% (active)	-67% (active)	56.5% (inactive)	99.8% (inactive)	–	51% (inactive)	54.6% (inactive)	-58.7% (active)	-67.2% (active)	–
[Cl][Sn]([c]1ccccc1)([c]1ccccc1)[c]1ccccc1	-87% (active)	-81.4% (active)	-98.6% (active)	-76.5% (active)	-98.6% (active)	-72.9% (active)	-88.7% (active)	-76.1% (active)	-85% (active)	–
O=[N+]([O-])c1ccc(N(CCO)CCO)c2c1no[n+]2[O-]	–	-78.6% (active)	-39.3% (active)	-17.9% (active)	-69.2% (active)	-5.95% (active)	-73.9% (active)	-26.5% (active)	-8.85% (active)	–
[Cl][Hg][c]1ccc2ccccc2c1	-72.3% (active)	-71.3% (active)	-85.3% (active)	-62.9% (active)	93.1% (inactive)	-35.1% (active)	-100% (active)	-100% (active)	-89% (active)	–
CS(=N)(=O)CCC(N)C(=O)O (stereo not drawn)	99.9% (inactive)	113% (inactive)	91% (inactive)	102% (inactive)	104% (inactive)	89.8% (inactive)	110% (inactive)	103% (inactive)	128% (inactive)	–
CC(C)(C)OOC(=O)/C=C\C(=O)OOC(C)(C)C	106% (inactive)	105% (inactive)	98.5% (inactive)	91.9% (inactive)	99.2% (inactive)	95.4% (inactive)	106% (inactive)	107% (inactive)	109% (inactive)	–

SMILES	growth [1]	growth [2]	growth [3]	growth [4]	growth [5]	growth [6]	growth [7]	growth [8]	growth [9]	growth [10]
O=S(=O)(F)c1ccc(Cl)cc1	98% (inactive)	106% (inactive)	92.9% (inactive)	101% (inactive)	109% (inactive)	91.4% (inactive)	108% (inactive)	96.7% (inactive)	119% (inactive)	–
CN(CCCl)c1ccc(/C=C/C2=[N+](C)c3ccccc3C2(C)C)cc1	101% (inactive)	5.58% (active)	38.9% (inactive)	42.5% (inactive)	13.1% (inactive)	5.9% (active)	21.8% (inactive)	16.9% (inactive)	40.1% (inactive)	–
O=[N+]([O-])c1ccc(Br)c([N+](=O)[O-])c1	36.6% (inactive)	75.4% (inactive)	–	101% (inactive)	99.1% (inactive)	91.8% (inactive)	95.8% (inactive)	13.3% (inactive)	101% (inactive)	103% (inactive)
C[C@]12CC[C@H]3[C@@H](CCC4=CC(=O)CC[C@@H]43)[C@@H]1CC[C@@H]2OC(=O)N(CCCl)N=O	66.8% (inactive)	59% (inactive)	50.1% (inactive)	34.5% (inactive)	30.6% (inactive)	43.1% (inactive)	51.3% (inactive)	39.3% (inactive)	90.2% (inactive)	–
NC(=O)c1cc([N+](=O)[O-])c(Cl)c([N+](=O)[O-])c1Cl	-63.9% (active)	-88.4% (active)	65.1% (inactive)	74% (inactive)	-81.5% (active)	46.7% (inactive)	–	-50% (active)	39.6% (inactive)	–
COc1cc(/C=C/[N+](=O)[O-])cc(OC)c1OC	-9.12% (active)	-27.1% (active)	18.9% (inactive)	56.5% (inactive)	18.4% (inactive)	6.51% (active)	–	-71.7% (active)	-7.3% (active)	–
COc1cc(/C=C(/C)[N+](=O)[O-])ccc1O	-48.3% (active) and 1.2% (active)	3.02% (active) and -26.9% (active)	74.3% (inactive) and 1.18% (active)	81.5% (inactive) and 75.1% (inactive)	25.4% (inactive) and 28% (inactive)	60.7% (inactive) and 56.6% (inactive)	82.3% (inactive) and 64.6% (inactive)	-25.7% (active) and -73.2% (active)	33.1% (inactive) and -9.24% (active)	–
COc1cc(/C=C/[N+](=O)[O-])cc(Br)c1OC	7.99% (active)	–	19.5% (inactive)	49% (inactive)	-21.2% (active)	31.1% (inactive)	24.5% (inactive)	-100% (active)	-19.8% (active)	-5.62% (active)
NNc1ccccc1	82.3% (inactive)	96.9% (inactive)	93.2% (inactive)	96.7% (inactive)	103% (inactive)	–	87.9% (inactive)	65.3% (inactive)	107% (inactive)	40.4% (inactive)
Cc1cc(C(C)(C)c2ccc(O)c(C)c2)ccc1O	93.9% (inactive)	–	73.7% (inactive)	100% (inactive)	86.6% (inactive)	123% (inactive)	88% (inactive)	85.3% (inactive)	100% (inactive)	79.3% (inactive)
COc1cc([N+](=O)[O-])c2ncccc2c1[N+](=O)[O-]	68.9% (inactive)	–	61.3% (inactive)	96% (inactive)	41.9% (inactive)	66.4% (inactive)	95.6% (inactive)	12.2% (inactive)	90.9% (inactive)	–
C[C@H]1CC[C@@]2(NC1)O[C@H]1C[C@H]3[C@@H]4CC[C@H]5C[C@@H](O)CC[C@]5(C)[C@H]4CC[C@]3(C)[C@H]1[C@@H]2C	–	–	–	–	–	–	–	–	–	8.84% [100 µM] (active) and 2.39% [100 µM] (active)
COC1CC2C=C(C)/C=C/C=C/C(=O)NC(c3ccccc3)C/C=C/CCC(O)CC(=O)C2=C1O (stereo not drawn)	-85.2% (active)	-83.7% (active)	-89.9% (active)	-27.1% (active)	–	-91.1% (active)	-97.2% (active)	-91.6% (active)	-80.9% (active)	-89.3% (active)
CN(C)CC1(N)C(=O)NC(=O)NC1=O	102% (inactive)	99.6% (inactive)	89.7% (inactive)	102% (inactive)	96.3% (inactive)	93.5% (inactive)	95.1% (inactive)	104% (inactive)	95.1% (inactive)	–
O=c1[nH]c2ccccc2n1C1CCN(CCCC(c2ccc(F)cc2)c2ccc(F)cc2)CC1	37.7% (inactive) and -3.08% (active)	9.69% (active) and -2.65% (active)	77.1% (inactive) and 106% (inactive)	77.9% (inactive) and 68.2% (inactive)	-1.25% (active) and 17.5% (inactive)	-21.4% (active) and 21.3% (inactive)	23.6% (inactive) and -86.5% (active)	15.6% (inactive) and -22.7% (active)	82.2% (inactive) and -53.2% (active)	–
O=[N+]([O-])/C=C\c1ccc2c(c1)OCO2	78.4% (inactive)	58.2% (inactive)	–	102% (inactive)	71.1% (inactive)	83% (inactive)	94.3% (inactive)	18.9% (inactive)	–	82.5% (inactive)
C[C@@H]1C[C@@H]([C@H](O)CC2CC(=O)NC(=O)C2)C(=O)[C@@H](C)C1	8.36% (active)	3.76% (active)	8.07% (active)	10.5% (inactive)	3.25% (active)	8.32% (active)	0.54% (active)	-10.7% (active)	-13.1% (active)	–
